# Assay results from PubChem BioAssay (NCATS).
# Results filed as inconclusive are left out. Entries that show only a call come without a potency. The source made the active and inactive calls. The call rests on the fitted dose curve; in most records, active means well fitted inhibition curve with a large enough effect; inconclusive means small, poorly fitted or top-dose-only effect; inactive means flat fitted curve, though single readings scatter.
# Target: Calcium and integrin-binding protein 1 (Homo sapiens) (UniProt Q99828)
# Sequence (Q99828 whole entry, looked up): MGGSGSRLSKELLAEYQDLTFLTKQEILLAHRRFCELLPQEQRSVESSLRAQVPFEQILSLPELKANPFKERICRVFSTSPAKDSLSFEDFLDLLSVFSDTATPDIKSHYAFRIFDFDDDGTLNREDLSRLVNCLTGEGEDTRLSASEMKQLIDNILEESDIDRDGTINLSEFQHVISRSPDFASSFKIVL
# Assay: Primary qHTS for Identification of Calcium Integrin Binding Protein 1 (CIB1) Competitor (AID 1508620);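 further: GST tagged CIB1 binding a fluorescein labelled alphaIIb integrin peptide tracer; top concentration of the series differs between compounds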
# Settings: CIB1-GST / FITC-alphaIIb peptide fluorescence polarization; series mostly up to 114 µM
# Procedure, shortened: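 CIB1-GST (1 uM final) and compound incubated 15 min at room temperature before adding FITC-alphaIIb peptide tracer (100 nM final). Competition for binding read by fluorescence polarization (ex 480, em 540) after another 15 min at room temperature.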
row,SMILES,Potency
1,O=C(Nc1ccc(F)c(F)c1)Nc1nnc(-c2ccncc2)s1,inactive
2,Nc1cc(NC(=O)Nc2nnc(-c3ccncc3)s2)ccc1Cl,inactive
3,CN(C)CC(=O)NC1CCCc2c1cnn2-c1ccc(F)cc1F (stereo not given),inactive
4,O=C(O)CCCCCNC(=O)CSc1nnc(-c2ccc([S+](=O)([O-])N3CCCC3)cc2)n1-c1ccccc1,inactive
5,COc1cc(Cl)c(C)cc1NC(=O)C(OC(=O)CNC(=O)c1ccccc1)c1ccccc1 (stereo not given),inactive
6,CC(=O)NC(c1ccco1)c1cc(Cl)c2ccc(Cl)nc2c1O (stereo not given),inactive
7,Cn1nnnc1Sc1ncnc2scc(-c3cccc(C(F)(F)F)c3)c12,inactive
8,c1nc(NCCC2CCCO2)c2cc(-c3ccc4c(c3)OCO4)ccc2n1 (stereo not given),inactive
9,NC(=O)N1CCN(c2nc(-c3ccc(Br)cc3)cs2)CC1,inactive
10,Cc1ccc(-c2ccc(=O)n(CC(=O)N(C)C3CCCCCC3)n2)cc1,inactive
11,COC(=O)c1ccccc1S(=O)(=O)Nc1cc(=O)c2ccccc2[nH]1,inactive
12,Cc1cc(C)nc(NC(=S)N2CC3CN(c4ncc(C(F)(F)F)cc4Cl)CC3C2)c1 (stereo not given),inactive
13,c1nc(NCC2CC2)c2cc(-c3ccc4c(c3)OCO4)ccc2n1,inactive
14,Cc1ccccc1C(=O)N1CCc2cc(-c3nc(NC(=O)CC4CCCCC4)sc3C)ccc21,inactive
15,Cc1ccc(NS(=O)(=O)c2cc3c(cc2N2CCC2)NC(=O)CC3)cc1C,inactive
16,C=CCNc1oc(-c2cccs2)nc1C#N,inactive
17,Cc1nnc(CN(C)c2ncnc3ccc(-c4ccc5c(c4)OCO5)cc23)o1,inactive
18,COc1ccc(C2=Nn3c(nnc3-c3ccc(OC)c(OC)c3)SC2)cc1OC,inactive
19,Fc1ccc(Nc2nc(-c3ccnc(N4CCCCC4)c3)nc3ccccc23)cc1F,inactive
20,Cc1noc(C)c1-c1ccc2ncnc(NCc3ccc(-c4ccccc4)cc3)c2c1,inactive

row,SMILES,Potency
1,O=S(=O)(c1ccc2c(c1)OCCO2)C1CCC(O)CC1 (stereo not given),inactive
2,Oc1ccc(CNCc2ccccc2F)c2cccnc12,inactive
3,COc1ccc(C2c3c(N)nc(CCCc4ccccc4)nc3Oc3ccc4ccccc4c32)cc1OC (stereo not given),inactive
4,CC(=O)c1ccc(-c2csc(N3CCC(C(N)=O)CC3)n2)cc1,inactive
5,O=C1CCCC2=C1C(c1[nH]ncc1Cl)N=C(Nc1nc3cc([S+](=O)([O-])N4CCOCC4)ccc3o1)N2 (stereo not given),inactive
6,Cc1cc(C)nc(NC(=S)N2CCN(c3ccc(F)c(F)c3)CC2)c1,inactive
7,Cc1c(P(=S)(c2ccccc2)c2ccccc2)[n+]2ccccc2n1CCCc1ccccc1,inactive
8,CC(=O)Nc1sc2c(c1-c1nc3ccccc3s1)CCN(C(C)=O)C2,inactive
9,Cn1c2cc(Br)sc2c2cnn(Cc3ccccc3F)c(=O)c21,inactive
10,COc1cc(O)c(C(CC(=O)N2CCCC(C(=O)N3CCCCC3)C2)c2ccc3c(c2)OCO3)c(OC)c1 (stereo not given),inactive
11,Cn1c2cc(Br)sc2c2cnn(Cc3ccc(F)cc3F)c(=O)c21,inactive
12,O=C(O)c1ccc2c(c1)C(=O)N([C@H](Cc1ccc(O)cc1)C(=O)O)C2=O,inactive
13,Cc1cc(C)nc(NC(=S)N2CCN(c3cccc4[nH]ccc34)CC2)c1,inactive
14,Fc1cc(Nc2nc(-c3ccncc3)nc3ccccc23)ccc1-c1cn[nH]c1,inactive
15,COc1cccc(C2=Nn3c(nnc3-c3cc(OC)cc(OC)c3)SC2)c1,inactive
16,Fc1cccc(CNc2ncnc3ccc(-c4cccnc4)cc23)c1,inactive
17,COc1ccc(-c2nnc3n2N=C(c2ccc(OC)c(OC)c2)CS3)c(OC)c1,inactive
18,CN(C)c1cccc(-c2ncc(F)c(N3CCC(C(N)=O)CC3)n2)c1,inactive
19,O=C1CCCC2=C1C(c1cnccc1C(F)(F)F)N=C(Nc1nc3ccccc3o1)N2 (stereo not given),inactive
20,COc1cccc(C2=Nn3c(nnc3-c3ccc(OC)cc3OC)SC2)c1,inactive
